# In the library only some 9.2% were active in any assay of this set; here they are far more common.
# NPC1 promoter act – NPC1 promoter activation. 320,000 tested, 2.4% active. Potency, µM (titrated, usually from 9.22 µM), without a hit: at the top dose activation, most hits filed as activators. Huh7 NPC1 promoter luciferase reporter, 24 h. AID 485313; further: % of control where 0% means no effect; nearly all actives have a fitted effect of over 60% in size
#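 Quantitative HTS used a cell-based reporter: Huh7 cells stably bearing the NPC1 promoter upstream of luciferase were treated with compounds for 24 h, and promoter activation was read as luminescence.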
# ELG1 repair inh – ELG1-dependent DNA repair inhibition; HEK293T ELG1-luciferase reporter, luminescence, 16 h; DNA damage induced by 5-fluorouridine; Potency, µM (titrated, usually from 46.1 µM), for inactives: at the highest dose activity change, negative = inhibition, usual class: inhibitors; 330,000 tested, 2.3% active; further: on the % scale 0 is the no-effect control and ±100 the full control effect; nearly all actives have a fitted effect of over 55% in size
#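 Overnight (16 hr) co-exposure of 2,000 cells/well to 5-fluorouridine and compound at 37 °C preceded detection. Luciferase was quantified via ONE-Glo luminescence; loss of signal denotes inhibition.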
# Rab9 promoter act – activates the Rab9 promoter | AID 485297 | Potency, µM (series often up to 9.22 µM), without a hit: top-dose activation, negative = inhibition, usual class: activators | 320,000 tested, 2.8% active | Huh7 Rab9 promoter-luciferase reporter, luminescence, 24 h; further: % of control where 0% means no effect; nearly all actives have a fitted effect of over 60% in size
#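 Using Huh7 cells stably transfected with Rab9 promoter–luciferase, compounds were incubated 24 h at 37 °C, 5% CO2; luciferase luminescence was read 10 min after reagent addition.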
# ELG1 genotoxic – genotoxicity induction in ELG1-luciferase HEK293T cells; HEK293T ELG1-luciferase reporter, luminescence, 16 h; Potency, µM (doses to about 46 µM), inactives show at the top dose activity change, positive = activation, usual class: activators; 330,000 tested, 1.3% active; further: % of control where 0% means no effect; nearly all actives have a fitted effect of over 60% in size
#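 Step 1: seed 2,000 HEK293T ELG1-luciferase cells per well. Step 2: add compound or DMSO, incubate 16 hr at 37 °C. Step 3: ONE-Glo, 30 min at room temperature, read luminescence.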
# FLuc modulator – firefly luciferase modulation, counter-screen for miR-21 project | 360,000 tested, 6.9% active | P08659 | AID 588342 | purified FLuc, Km substrates, luminescence inhibition | Potency, µM (top dose mostly 57.5 µM), without a hit: top-dose activity change, negative = inhibition, actives largely listed as inhibitors;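 further: plate controls were vehicle for no effect and reference inhibitor for full effect; nearly all actives have a fitted effect of over 55% in size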
# Target sequence (P08659 whole entry, looked up): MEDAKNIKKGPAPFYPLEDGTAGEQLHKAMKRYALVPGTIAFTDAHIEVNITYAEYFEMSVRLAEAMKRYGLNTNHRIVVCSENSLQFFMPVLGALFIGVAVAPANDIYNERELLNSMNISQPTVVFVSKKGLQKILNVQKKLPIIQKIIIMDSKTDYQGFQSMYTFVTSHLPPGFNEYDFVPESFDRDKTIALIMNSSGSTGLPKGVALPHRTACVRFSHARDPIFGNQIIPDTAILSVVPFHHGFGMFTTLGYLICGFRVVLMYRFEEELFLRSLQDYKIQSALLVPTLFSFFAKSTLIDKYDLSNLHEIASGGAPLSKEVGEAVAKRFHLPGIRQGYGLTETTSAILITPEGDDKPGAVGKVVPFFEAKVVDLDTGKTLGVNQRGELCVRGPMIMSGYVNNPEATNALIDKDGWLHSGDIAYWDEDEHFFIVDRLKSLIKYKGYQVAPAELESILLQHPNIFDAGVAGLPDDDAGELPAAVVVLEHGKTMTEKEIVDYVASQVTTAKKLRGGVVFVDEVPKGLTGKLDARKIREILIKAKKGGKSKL
#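 Purified P. pyralis luciferase (10nM final) with 10uM D-luciferin and 10uM ATP (Km levels) in 50mM Tris acetate pH 7.5, 10mM Mg acetate, 0.01% Tween-20, 0.05% BSA; qHTS 6-point titration, ~60 µM downward; luminescence read.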
# SMN2 splice up – enhancers of SMN2 splice variant expression. HEK293 SMN2-luciferase splicing reporter, luminescence, 30-36 h. 210,000 tested, 2.8% active. AID 1458. Potency, µM (doses to about 46.1 µM), for inactives: at the top dose activity change, positive = activation, usual class: activators; further: % of control where 0% means no effect; nearly all actives have a fitted effect of over 55% in size
#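 HEK293 cells carry an SMN2 minigene-luciferase reporter in which exon 7 inclusion puts luciferase in frame. Cells were seeded at 2000 cells/well, attached for 10-12 hours, then exposed to compounds for 30-36 hours at 37C before ONE-Glo luminescence.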
# Starred values were filed as active, the others as inactive; ? = inconclusive; / = no result given. The call rests on the fitted dose curve; in most records, active means well fitted curve in the direction sought with a large enough effect; inconclusive means small, poorly fitted or top-dose-only effect, or another doubt; inactive means no such curve, though single readings can be large; an effect the other way counts as inactive or inconclusive. Potency means the concentration at half of the fitted maximal effect.
SMILES,NPC1 promoter act,ELG1 repair inh,Rab9 promoter act,ELG1 genotoxic,FLuc modulator,SMN2 splice up
C=CCn1c(NCCc2ccccc2)nc2c1c(=O)n(C)c(=O)n2C,-10.7%,?,-22.7%,-9.0%,-0.7%,-65.4%
CC(=O)c1c(C)[nH]c(C(=O)OCC(=O)N2CCc3ccccc32)c1C,3.98µM*,?,?,5.7%,-17.7%,/
CC(C)c1ccc(-n2c(-c3ccccc3)c[n+]3c2CCc2ccccc2-3)cc1,-46.0%,2.31µM*,-45.1%,-10.7%,-0.4%,-76.2%
O=C(COc1ccc(Nc2ccccc2)cc1)Nc1ccncc1,-2.3%,18.3µM*,-2.3%,?,-15.8%,/
Cc1ccc(-c2cn3nc(N4CCCC(C(=O)NCc5ccc(F)cc5)C4)sc3n2)cc1 (centres undefined),/,/,/,/,8.49µM*,/
CCN(CC)C(=O)c1cccc(NC(=O)c2cc(C3CC3)nc3c2cnn3C(C)C)c1,1.2%,?,-0.4%,-7.9%,3.9%,/
O=C(NCCc1ccccc1)C(=O)c1c(-c2ccccc2)[nH]c2ccccc12,-5.5%,-28.0%,-4.1%,-3.5%,-2.8%,-18.1%
Cc1cc(Nc2ccc(N(C)C)cc2)n2ncnc2n1,-0.8%,?,-1.7%,9.8%,16.9µM*,/
CCn1cc(/C=N\NC(=O)c2c[nH]c3ccccc23)c(C)n1,14.6%,?,19.4%,3.9%,21.3µM*,27.0%
O=C(Cc1ccccc1)Nc1cccc(N2C(=O)C=CC2=O)c1,-10.1%,-19.8%,-0.4%,-0.1%,?,?
Cc1n[nH]c(C)c1S(=O)(=O)N1CCN(S(=O)(=O)c2ccccc2C#N)CC1,-3.2%,-1.2%,0.9%,1.3%,/,/
Cc1ccc2c(c1)C(c1ccncc1)=NNC(c1ccc(F)cc1)=N2,5.8%,-0.4%,13.8%,4.6%,-15.3%,15.3%
COc1ccc2c(c1)c(C(C)=O)c(C)n2-c1ccc(C(C)=O)cc1,10.1%,?,-2.0%,-21.1%,5.0%,/
Oc1cc(NCCc2cccnc2)cc2cccnc12,-32.5%,23.1µM*,-35.8%,-8.2%,-2.3%,/
C=CCn1c(CC(=O)OC)csc1=Nc1ccc(C(C)=O)cc1,?,?,-5.9%,7.2%,?,-14.7%
Cc1ccccc1OCC(=O)Nc1cccc(S(=O)(=O)NC2=NCCCCC2)c1,-1.5%,-0.7%,1.2%,25.9%,16.9µM*,/
CCOC(=O)C1CCCN(C(=O)c2c(C)nn(-c3ccc(F)cc3)c2-n2cccc2)C1 (centres undefined),/,/,/,/,-1.5%,/
CC1(C)Cc2c(sc(NC(=O)c3ccc4ncsc4c3)c2C(N)=O)C(C)(C)N1,?,?,?,16.4µM*,?,?
COc1ccc(/C=C2\SC(=O)N(CCNC(=O)C3=COCCO3)C2=O)cc1,2.1%,?,28.1%,16.4µM*,?,/
Cc1ccc2[nH]c(-c3cccc(N)c3)cc2c1,1.78µM*,?,2.24µM*,2.31µM*,4.78µM*,14.1µM*
CC(=O)Nc1ccc(NC(=O)c2ccc(COc3ccc(C)cc3)o2)cc1,?,19.9%,?,3.4%,-3.3%,/
COc1cccc(CN(C)C(=O)c2ccc(COc3ccc(Cl)cc3)cc2)c1OC,?,?,29.5%,?,13.5µM*,/
CCOC(=O)N1CCC(NC(=O)CSCc2nc(-c3cccc(OC)c3)oc2C)CC1,-9.8%,11.6µM*,-19.6%,-8.8%,6.4%,-70.0%
COCCNC(=S)NNC(=O)c1cc(-c2cccnc2)nc2ccccc12,-1.9%,13.2%,-0.5%,1.5%,8.49µM*,/
CC(C)C1=CC2=CCC3[C@@](C)(CCC[C@@]3(C)C(=O)O)C2CC1 (some centres undefined),/,/,/,/,/,12.2%
Cc1ccc(C(=O)C(C)Sc2nnc(N)s2)cc1 (centres undefined),9.5%,?,16.3%,12.3%,-15.6%,?

# Compound activity as filed in PubChem.
